Laboratory results reported in PubChem BioAssay (NCATS).
Several values for one entry are separate records, joined by “and”; a condition that tells them apart may be missing. Equal values may be shown once. Inconclusive results are not listed. Activity calls are given as the source filed them. Calls follow the shape of the dose curve; as a rule, active = well fitted curve in the direction sought with a large enough effect; inconclusive = small, poorly fitted or top-dose-only effect, or another doubt; inactive = no such curve, though single readings can be large; an effect the other way counts as inactive or inconclusive.

Experiments:
[1] = qHTS Assay for Identifying Gametocytocidal Compounds (AID 743244); also: potency is read from the fitted curve at half-maximal effect;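 as to max response: % is scaled to controls: 0 for no effect and ±100 for the full control effect; actives lower the fluorescent signal which means gametocytes are killed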; settings: P. falciparum 3D7 stage III-V gametocytes, alamarBlue, 72 h; max response: hits give low values
Procedure, shortened: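 Using 20,000 stage III–V 3D7 gametocytes per well, compounds were incubated 72 h under 37 °C/5% CO2. Viability was then assessed by 24 h alamarBlue reduction, measured fluorometrically at 525/598 nm.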

[2] = qHTS assay for measurement of the activity of small molecule inhibitors on Zika virus induced Caspase-3 activity in human iPSC derived neural progenitor cells (hNPCs) (AID 1224857); also: nearly all actives have a fitted effect of over 65% in size; also: potency is read from the fitted curve at half-maximal effect
Procedure, shortened: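 After overnight (16–20 h) culture at 350 cells/well, hNPCs get compound, then ZIKV 2 FFU/cell one hour later. Six hours on, Caspase-Glo 3/7 is added and luminescence measured.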

[3] = qHTS assay for measurement of the activity of small molecule inhibitors on Zika virus induced Caspase-3 activity in human astrocytoma cells (AID 1224859);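 also: plate controls were ZIKV-infected untreated cells for no effect and uninfected cells for full effect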
Procedure, shortened: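 Inhibition of Zika-induced caspase-3/7 activity: SNB-19 cells, 1 h compound pretreatment, ZIKV 2 FFU/cell for 6 h at 37 C, Caspase-Glo luminescence read-out.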

[4] = qHTS assay to identify small molecule inhibitors of chordoma cells - UCH-1 (AID 1259355); also: nearly all actives have a fitted effect of over 55% in size; also: potency is read from the fitted curve at half-maximal effect; series mostly up to about 46 µM
Procedure, shortened: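 A 48hr growth-inhibition format: each drug tested at 15 concentrations together with added auranofin, camptothecin, doxorubicin, rubitecan and topotecan, with cell viability quantified as CellTiter-Glo luminescence.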

[5] = qHTS assay to identify small molecule inhibitors of chordoma cells - UCH-2 (AID 1259356); also: potency is read from the fitted curve at half-maximal effect
[6] = P-glycoprotein substrates identified in KB-8-5-11 adenocarcinoma cell line, qHTS therapeutic library screen (AID 1346987); also: nearly all actives have a fitted effect of over 65% in size; also: potency is read from the fitted curve at half-maximal effect
Procedure, shortened: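 Compounds are pinned in dose-response onto KB-8-5-11 cells (500 cells/well, colchicine-free medium) and left 72 h at 37 degree C. CellTiter-Glo luminescence then yields AC50 values.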

C=CCN1CCc2nc(N)sc2CC1
inactive: max response [1] 14.4% | Potency [2] | outcome [3] | Potency [4] | Potency [5] | Potency [6]

O=C1OC(CN2CCOCC2)CN1/N=C/c1ccc([N+](=O)[O-])o1 (stereo not drawn)
inactive: max response [1] -7.98% | Potency [2] | outcome [3] | Potency [4] | Potency [5] | Potency [6]

CCOCCn1c(N2CCCN(C)CC2)nc2ccccc21
inactive: max response [1] -5.27% | Potency [2] | outcome [3] | Potency [4] | Potency [5] | Potency [6]

CCc1cc(Cl)c(OC)c(C(=O)NC[C@@H]2CCCN2CC)c1O
inactive: max response [1] -8.19% and -10.7% and 19.5% | Potency [2] | outcome [3] | Potency [4] | Potency [5] | Potency [6]

CN(Cc1ccc(C(C)(C)C)cc1)Cc1cccc2ccccc12
inactive: max response [1] 18.1% and -10.3% | Potency [2] | outcome [3] | Potency [4] | Potency [5] | Potency [6]

CN(C)CCN1C(=O)c2ccccc2N(C)c2ccccc21
inactive: max response [1] -0.0527% | Potency [2] | outcome [3] | Potency [4] | Potency [5] | Potency [6]

CCC(C(=O)OCCOCCN(CC)CC)c1ccccc1 (stereo not drawn)
inactive: max response [1] 6.25% | Potency [2] | outcome [3] | Potency [4] | Potency [5] | Potency [6]

CCc1nn(CCCN2CCN(c3cccc(Cl)c3)CC2)c(=O)n1CCOc1ccccc1
active: Potency [6] 10.3 µM
inactive: max response [1] -8.53% and -14% | Potency [2] | outcome [3] | Potency [4] | Potency [5]

CCOC(=O)[C@H](CCc1ccccc1)N[C@@H](C)C(=O)N1[C@H](C(=O)O)C[C@@H]2CCC[C@@H]21
inactive: max response [1] -0.0266% | Potency [2] | outcome [3] | Potency [4] | Potency [5] | Potency [6]

Cc1cc(C)cc(OCC2CNC(=O)O2)c1 (stereo not drawn)
inactive: max response [1] -6.82% | Potency [2] | outcome [3] | Potency [4] | Potency [5] | Potency [6]

CN1CCC[C@@H]1CCO[C@](C)(c1ccccc1)c1ccc(Cl)cc1
inactive: max response [1] -0.809% | Potency [2] | outcome [3] | Potency [4] | Potency [5] | Potency [6]

CC(=O)Nc1ccc(S(=O)(=O)Nc2ccc([N+](=O)[O-])cc2)cc1
inactive: max response [1] 3.59% | Potency [2] | outcome [3] | Potency [4] | Potency [5] | Potency [6]

CCNC(=O)/C=C/c1cccc(Br)c1
inactive: max response [1] 3.79% | Potency [2] | outcome [3] | Potency [4] | Potency [5] | Potency [6]

COc1ccc(/C=N/NC(=O)c2ccncc2)cc1OC
inactive: max response [1] -3.84% | Potency [2] | outcome [3] | Potency [4] | Potency [5] | Potency [6]

COc1ccc(-c2cc(C(F)F)nn2-c2ccc(S(N)(=O)=O)cc2)cc1F
inactive: max response [1] 25.1% | Potency [2] | outcome [3] | Potency [4] | Potency [5] | Potency [6]

CCN1/C(=C/C=C/c2sc3ccccc3[n+]2CC)Sc2ccccc21
active: Potency [1] 1.58 µM | Potency [2] 3.16 µM | Potency [4] 7.94 µM | Potency [5] 5.8 µM | Potency [6] 18.4 µM
inactive: outcome [3]

CC[C@]12CCCN3CCc4c(n(c5ccccc45)C(=O)C1)[C@@H]32
active: Potency [6] 5.56 µM and 5.8 µM
inactive: max response [1] 3.35% | Potency [2] | outcome [3] | Potency [4] | Potency [5]

O=C(O)CCNC(=O)c1ccccc1
inactive: max response [1] 7.27% | Potency [2] | outcome [3] | Potency [4] | Potency [5] | Potency [6]

O=S(c1cc(Cl)cc(Cl)c1O)c1cc(Cl)cc(Cl)c1O
inactive: max response [1] 11.4% | Potency [2] | outcome [3] | Potency [4] | Potency [5] | Potency [6]

Nc1nc(N)c(-c2ccccc2)s1
inactive: max response [1] -3.45% | Potency [2] | outcome [3] | Potency [4] | Potency [5] | Potency [6]

O=C(O)CCc1nc2ccccc2[nH]1
inactive: max response [1] 8.17% | Potency [2] | outcome [3] | Potency [4] | Potency [5] | Potency [6]

O=C(CCN1CCN2CCCC2C1)N1c2ccccc2Sc2ccc(Cl)cc21 (stereo not drawn)
inactive: Potency [2] | outcome [3] | Potency [4] | Potency [5] | Potency [6]
active: Potency [1] 22.4 µM

COc1cc(C(=O)NCc2ccc(OCCN(C)C)cc2)cc(OC)c1OC
inactive: max response [1] 1.8% | Potency [2] | outcome [3] | Potency [4] | Potency [5] | Potency [6]

COc1cc(C(=O)N2CCCCCCC2)cc(OC)c1OC
inactive: max response [1] 12.8% | Potency [2] | outcome [3] | Potency [4] | Potency [5] | Potency [6]

CC(=O)N[C@@H](CCC(=O)O)C(=O)O
inactive: max response [1] -0.648% | Potency [2] | outcome [3] | Potency [4] | Potency [5] | Potency [6]

CC(=O)Nc1ccc(OC(=O)c2ccccc2OC(C)=O)cc1
inactive: max response [1] 12.6% | Potency [2] | outcome [3] | Potency [4] | Potency [5] | Potency [6]

NC(=O)n1c(O)c(C(=O)c2cccs2)c2cc(Cl)ccc21
inactive: max response [1] -6.13% | Potency [2] | outcome [3] | Potency [4] | Potency [5] | Potency [6]

COc1ccc(CCN(C)CCCN2CCc3cc(OC)c(OC)cc3CC2=O)cc1OC
inactive: max response [1] -9.4% | Potency [2] | outcome [3] | Potency [4] | Potency [5] | Potency [6]
